Source: PubChem
The sample as a whole holds a higher share of hits than the screen did.
Giardia FBPA inh-1 = Giardia lamblia aldolase inhibition; A8B2U2; purified Giardia FBPA; Potency, µM (doses to about 59.6 µM), actives largely listed as inhibitors; 290,000 tested, 0.71% active; further: nearly all actives have a fitted effect of over 55% in size
Target sequence (A8B2U2 whole entry, looked up): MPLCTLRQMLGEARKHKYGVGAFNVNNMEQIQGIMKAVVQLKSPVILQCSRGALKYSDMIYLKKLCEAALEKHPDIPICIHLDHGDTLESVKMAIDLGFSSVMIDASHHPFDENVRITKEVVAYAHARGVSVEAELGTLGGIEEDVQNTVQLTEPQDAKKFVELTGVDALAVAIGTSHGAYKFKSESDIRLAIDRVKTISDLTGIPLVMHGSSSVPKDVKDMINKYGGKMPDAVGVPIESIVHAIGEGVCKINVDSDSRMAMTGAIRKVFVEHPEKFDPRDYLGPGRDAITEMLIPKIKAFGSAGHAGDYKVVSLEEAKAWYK
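40 nM FBPA preincubated 10 min at RT with compound (up to 57.5 uM final), then substrate plus GAPDH/TPI/NAD/arsenate coupling and diaphorase/resazurin added. Fluorescence read after 20 min at RT, 525/598 nm.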
Shiga toxin inh = Shiga toxin inhibition; Vero cells, Shiga toxin protein synthesis inhibition reporter; inhibition, % at 38.7 µM; 290,000 tested, 9.2% active; in the data active means inhibition mostly above about 28%, no sharp cut-off; inactive means mostly below about 43%
RE007 growth inh = less growth of the S. pombe RE007 Vpr strain; 360,000 tested, 0.21% active; S. pombe RE007 Vpr strain, BacTiter-Glo ATP luminescence, 24 h; Potency, µM (highest dose often 92.2 µM), actives largely listed as inhibitors; active means well fitted falling curve with a large enough effect; inconclusive means small, poorly fitted or top-dose-only effect; inactive means no such curve, though single readings can be large or run the other way; further: nearly all actives have a fitted effect of over 50% in size
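Fission yeast RE007 carrying one integrated HIV-1 vpr copy, seeded at OD 0.01 in PMG+AL medium with 23 nL pinned compound. Grown 24 h at 30 degrees; viability read by BacTiter-Glo luminescence after 5 min.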
TbPYK inhibitor = blocks Trypanosoma brucei pyruvate kinase; TbPYK enzyme, Kinase-Glo Plus ATP luminescence, 45 min; Potency, µM (series often up to 76.8 µM), hits mostly inhibitors; 410,000 tested, 0.12% active; Q57TT1; further: nearly all actives have a fitted effect of over 50% in size
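Glycolytic pyruvate kinase of T. brucei was incubated with substrate, test compound and 130 uM ADP for 45 minutes at room temperature. Luminescent Kinase-Glo Plus signal was measured after 10 minutes.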
CHX counter = affects cycloheximide protein synthesis inhibition readout, counter-screen; 300,000 tested, 12% active; max response, %; AID 2314; cell reporter, cycloheximide protein synthesis inhibition counterscreen; in the data active means max response mostly above about 13%, no sharp cut-off; inactive means mostly below about 14%; further: read at 38.3 µM for the half of the compounds with a filed dose
LmPK inhibitor = inhibitors of Leishmania mexicana pyruvate kinase; Potency, µM (series often up to 57.5 µM), most hits filed as inhibitors; 290,000 tested, 0.37% active; Q27686; purified LmPK, Kinase-Glo ATP luminescence, 1 h; AID 1721
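Purified LmPK (0.1 nM) with 0.5 mM PEP and 0.1 mM ADP in imidazole buffer pH 7.2 with MgCl2/KCl, 1 h at room temperature. ATP formed was read by luciferase luminescence and normalized to no-enzyme and uninhibited controls.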
Giardia growth = Giardia lamblia growth inhibition. shares compounds with Giardia FBPA inh-1. Giardia lamblia trophozoite growth inhibition. Potency, µM (doses to about 57.5 µM), hits mostly inhibitors. 1,500 tested, 5% active;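 further: trophozoites exposed to compound for 48 h at 37 °C; nearly all actives have a fitted effect of over 70% in size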
Mammal cell tox = counter-screen for Giardia aldolase inhibitors: mammalian cell toxicity. shares compounds with Giardia FBPA inh-1. 1,500 tested, 4% active. mammalian cell viability counter-screen, qHTS. Potency, µM (top dose mostly 57.5 µM), actives largely listed as inhibitors;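 further: Chinese hamster ovary cells used as mammalian cytotoxicity surrogate; viability measured as cellular ATP by luminescence; compound exposure lasted 48 h before reading; nearly all actives have a fitted effect of over 60% in size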
Giardia FBPA inh-2 = confirmation of Giardia fructose-bisphosphate aldolase inhibitors; shares compounds with Giardia FBPA inh-1; purified Giardia aldolase enzyme activity, qHTS; Potency, µM (titrated, usually from 57.5 µM), most hits filed as inhibitors; 1,500 tested, 5% active; AID 2787; further: nearly all actives have a fitted effect of over 45% in size
Rabbit FBPA inh = selectivity test for Giardia aldolase inhibitors: rabbit aldolase. AID 2794. Potency, µM (highest dose often 57.5 µM), usual class: inhibitors. shares compounds with Giardia FBPA inh-1. 1,500 tested, 4% active. Rabbit muscle FBPA enzyme inhibition, selectivity counter-screen; further: nearly all actives have a fitted effect of over 60% in size
GAPDH counter = counter-screen for Giardia aldolase inhibitors: GAPDH coupling enzyme; AID 2795; shares compounds with Giardia FBPA inh-1; Potency, µM (highest dose often 57.5 µM), actives largely listed as inhibitors; 1,500 tested, 6% active; GAPDH coupling enzyme counterscreen, biochemical, qHTS; further: nearly all actives have a fitted effect of over 55% in size
Hits are given with their value; - = inactive; ? = inconclusive; . = no result shown. Unless noted, the call rests on the fitted dose curve; in most records, active means well fitted curve in the direction sought with a large enough effect; inconclusive means small, poorly fitted or top-dose-only effect, or another doubt; inactive means no such curve, though single readings can be large; an effect the other way counts as inactive or inconclusive.

SMILES | Giardia FBPA inh-1 | Shiga toxin inh | RE007 growth inh | TbPYK inhibitor | CHX counter | LmPK inhibitor | Giardia growth | Mammal cell tox | Giardia FBPA inh-2 | Rabbit FBPA inh | GAPDH counter
O=C(N/N=C/c1c(O)n(-c2ccccc2)c(=O)[nH]c1=O)c1ccncc1 | - | - | - | - | - | - | . | . | . | . | .
COc1ccc(C(=O)O)nc1C | 4µM | - | . | - | - | - | - | - | - | - | -
Cc1nnc(N/N=C\c2ccc(-c3cccc(C(=O)O)c3)o2)n1N | 8.9µM | - | - | - | - | - | - | - | ? | ? | ?
COc1ccc(-c2nc3cnc(N4CCN(C)CC4)nc3n(CCc3ccccc3)c2=O)cc1 | - | . | . | . | . | . | . | . | . | . | .
O=C(O)c1cccnc1C(=O)O | 0.63µM | . | - | - | . | . | - | - | - | - | -
O=C1/C(=C\c2ccco2)SC(=S)N1C1CCCCC1 | - | . | . | . | - | - | . | . | . | . | .
CCc1ccc(Cc2cnc(NC(=O)C3=NCCN3)s2)cc1 | 14µM | - | - | - | - | - | ? | - | - | - | -
COCCNC(=S)N/N=C1\CC(C)CC(C)(C)C1 (stereo unspecified) | 18µM | - | - | - | - | - | - | - | - | - | -
Cc1nnc(N/N=C/c2ccc(-c3ccc(Br)cc3)o2)n1N | 16µM | - | - | - | - | - | - | - | ? | ? | -
CCn1c(CCc2ccccc2)nc2ccccc21 | 14µM | - | - | - | 32 | - | - | - | - | - | -
CN1C(=O)/C(=C/C=C/c2ccco2)C(=O)NC1=S | 16µM | - | - | - | - | - | - | - | - | - | -
O=C1NC(=O)N(Cc2ccco2)C(=O)/C1=C/C=C/c1ccco1 | - | - | - | - | - | - | . | . | . | . | .
COCCNC(=S)NN=C1CCCCCC1 | 20µM | - | - | - | - | - | - | - | - | - | -
Cc1cc(C)cc(NCc2cc3c(cc2[N+](=O)[O-])OCO3)c1 | - | - | - | - | - | - | . | . | . | . | .
O[N+]1=CC=CCC1=S.On1ccccc1=S.[Zn] | 0.5µM | . | . | . | . | . | 10µM | 2.8µM | ? | ? | ?
COc1ccc(-c2nc(C(=O)O)cs2)cc1OC | - | - | - | - | - | - | . | . | . | . | .
CC1=C(C#N)C(=O)N(C2CCS(=O)(=O)C2)C(=O)/C1=C\c1ccco1 (stereo unspecified) | 10µM | - | . | . | - | ? | - | - | ? | ? | 21µM
O=C(CNc1ccc(Br)cc1)Nc1ccc(S(=O)(=O)N2CCCC2)cc1 | . | . | - | - | . | . | . | . | . | . | .
NC(=S)NN=C1CCCCCCCCCC1 | . | . | - | - | . | . | . | . | . | . | .
O=C(O)c1cccnc1Cl | - | - | - | - | - | - | . | . | . | . | .
CN1CC[C@@]2(C)c3cc(O)ccc3N(C)C2O1 (stereo partly specified) | 0.63µM | - | . | - | - | . | ? | - | 2.5µM | 3.5µM | 4.5µM
O=C(N/N=C/c1c(O)n(-c2ccccc2)c(=S)[nH]c1=O)c1ccccc1 | - | 60 | - | - | 40 | - | - | - | ? | - | ?
COc1ccc(NC(=O)c2cc(C3CC3)nc3c2c(C)nn3-c2ccccc2)c(OC)c1 | . | . | . | - | . | . | . | . | . | . | .
Cc1cc(C)c(NC(=S)NCCCSC2CCCCC2)c(C)c1 | 16µM | - | - | - | - | - | ? | - | - | - | -
CCC(C)(C)NC(=O)C(c1cccc(OC)c1OC)N(CCOC)C(=O)CCC(=O)Nc1cc(C)on1 (stereo unspecified) | . | - | - | - | - | - | . | . | . | . | .
Cc1[nH]n(-c2ccccc2)c(=O)c1/C=N/Nc1nncc(-c2ccccc2)n1 | 7.9µM | - | - | - | - | - | ? | 20µM | - | - | -
